Compound activity deposited in PubChem BioAssay by several laboratories.
Only some compounds are listed: those with a hit (about 4% of all), similar ones and a draw of the others.
VHR inh abs: VHR1 phosphatase inhibitors, primary screen, biochemical, absorbance, uHTS | Dual specificity protein phosphatase 3 (Homo sapiens), P51452 | recombinant VHR phosphatase, pNPP absorbance | inhibition, % at 13.3 µM | 290,000 tested, 0.52% active | AID 1654, 2009; in the data active = inhibition above about 50%
Target sequence (P51452 whole entry, looked up): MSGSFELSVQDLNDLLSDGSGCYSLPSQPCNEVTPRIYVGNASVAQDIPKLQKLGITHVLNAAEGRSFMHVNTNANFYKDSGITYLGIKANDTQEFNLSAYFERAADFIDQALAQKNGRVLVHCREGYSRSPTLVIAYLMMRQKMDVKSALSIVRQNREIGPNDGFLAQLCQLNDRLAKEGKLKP
BoNT A protease: BoNT/A light chain protease inhibitors, primary screen, biochemical, flow cytometry, MLPCN library. 360,000 tested, 0.17% active. multiplex microsphere protease substrate cleavage. AID 588499, 2011. Botulinum neurotoxin type A light chain protease (Clostridium botulinum A str. ATCC 3502). inhibition, % at 10 µM; note: plate controls were buffer without enzyme for full effect and enzyme alone for no effect
BoNT-F LC inh: BoNT/F light chain protease inhibitors, primary screen, biochemical, flow cytometry, MLPCN library; Botulinum neurotoxin type F light chain protease (Clostridium botulinum); Multiplex microsphere protease cleavage assay; inhibition, % at 10 µM; 360,000 tested, 0.22% active; AID 588497, 2011; in the data active = inhibition above about 35%, passing the limit was not always enough; inconclusive = no clear call, values can overlap the other calls; note: plate controls were buffer without enzyme for full effect and enzyme alone for no effect
MazF activator: activators of E. coli MazEF toxin-antitoxin RNase, primary screen, biochemical, fluorescence, uHTS; FAM/BHQ RNA-DNA oligo cleavage fluorescence, 5 h; Endoribonuclease toxin MazF (Escherichia coli (strain K12)), P0AE70; activation, % at 20 µM; 350,000 tested, 0.32% active; in the data active = activation above about 50%
Target sequence (P0AE70 whole entry, looked up): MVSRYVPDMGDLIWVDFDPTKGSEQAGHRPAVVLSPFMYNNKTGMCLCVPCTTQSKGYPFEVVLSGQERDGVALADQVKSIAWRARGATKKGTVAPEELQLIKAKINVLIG
Anthrax LF inh2: Bacillus anthracis LF protease inhibitors, primary screen, biochemical, multiplex microsphere, MLPCN library | Lethal factor (Bacillus anthracis), P15917 | multiplex microsphere protease cleavage assay | inhibition, % at 10 µM | 360,000 tested, 0.12% active; note: plate controls were buffer without enzyme for full effect and enzyme alone for no effect
Autofluor counter: flagged as autofluorescent in microsphere protease counterscreen; compound autofluorescence counterscreen, microsphere flow cytometry; stronger effect = higher value; fluorescence intensity (no concentration beside the values); 360,000 tested, 3.1% active; AID 624483; in the data active = fluorescence intensity above about 16000; inconclusive = no clear call, values can overlap the other calls
BoNTA LC inh 1: BoNT/A light chain protease inhibitors, confirmation, biochemical, flow cytometry, cherry pick 1; shares compounds with BoNT-F LC inh; multiplex microsphere protease assay; inhibition, % at 10 µM; 720 tested, 3% active; AID 602139, 2011; in the data active = inhibition above about 32%
BoNTF LC inh 1: BoNT/F light chain protease inhibitors, confirmation, biochemical, flow cytometry, cherry pick 1; shares compounds with BoNT-F LC inh; multiplex microsphere protease cleavage assay; inhibition, % at 10 µM; 720 tested, under 10 active; AID 602140, 2011; call rule not given here
Anthrax LF CP1: Bacillus anthracis LF protease inhibitors, confirmation, biochemical, multiplex microsphere, cherry pick 1; shares compounds with BoNT-F LC inh; inhibition, % at 10 µM; AID 602142, 2011; 720 tested, under 10 active; multiplex microsphere protease cleavage assay; call rule not given here
Numbers without * were called inactive; ? = inconclusive; . = no result given. Cut-off read from the data, not from the text of the source, unless noted: active = inhibition above about 30%; inconclusive = no clear call, values can overlap the other calls; inactive = below that.

SMILES | VHR inh abs | BoNT A protease | BoNT-F LC inh | MazF activator | Anthrax LF inh2 | Autofluor counter | BoNTA LC inh 1 | BoNTF LC inh 1 | Anthrax LF CP1
O=C(NC1CCCCCC1)C1CCCN(c2ncccn2)C1 (centres undefined) | -2.9 | 78.7* | 14.6 | 3.5 | 7.9 | 4520 | 1.5 | -6.7 | -5.3
c1ccc(Cn2c(CN3CCCC3)nc3ccccc32)cc1 | 35.7 | 3.0 | 34.4 | 0.6 | -2.3 | 6747 | -0.9 | -0.3 | 1.7
COC(=O)c1c(NC(=O)c2ccccc2[N+](=O)[O-])sc2c1CC(C)(C)NC2(C)C | 5.7 | 8.3 | 70.3* | -0.1 | 33.6* | 6297 | -0.1 | -2.0 | 4.9
COC(=O)C1Cc2c([nH]c3ccccc23)C2(CCN(Cc3ccccc3)CC2)N1 (centres undefined) | 20.6 | 4.2 | 40.8* | -112.2 | 6.5 | 7106 | 0.6 | 1.1 | 1.6
COc1ccc(CCNC(=O)c2ccc3c(c2)OCO3)cc1 | 15.3 | 63.6* | 1.9 | 9.7 | 2.8 | 5785 | 1.3 | -1.5 | 1.6
COc1ccc(-n2ncc3c(=O)n(CC(C)=O)cnc32)cc1 | 8.5 | 61.3* | ? | 7.0 | 7.9 | 2086 | 0.4 | -5.9 | 0.2
COc1ccc(C(=O)NCCn2ccc3ccccc32)c(OC)c1 | 25.2 | 8.9 | -1.2 | 3.1 | 14.3 | 10678 | 0.5 | 0.0 | 5.5
Nc1nc2ccccc2n1CCOc1ccc(F)cc1 | 23.4 | -3.9 | 42.2* | 7.3 | -0.9 | 4168 | -0.7 | -2.0 | 2.9
Cc1oc(C)c(S(=O)(=O)NCc2cccs2)c1C(=O)O | 6.1 | ? | ? | 3.0 | 37.6* | 4495 | 0.0 | -2.6 | 2.0
CC(Nc1nc(-c2ccccc2)nc2ccccc12)c1ccccc1 (centres undefined) | 23.8 | -0.2 | -0.6 | 5.4 | -1.2 | 6147 | . | . | .
COc1ccccc1OC(C)C(=O)Nc1ccc2c(c1)n(C)c(=O)n2C (centres undefined) | 3.6 | -2.1 | 1.6 | 13.1 | -7.1 | 3785 | . | . | .
Cc1cc(=O)[nH]c(SCC(=O)Nc2ccccc2C#N)c1C#N | 30.3 | 3.0 | 5.9 | -6.2 | -1.3 | 21510* | . | . | .
CN(C)S(=O)(=O)c1cc(C(=O)NCCCn2ccc3ccccc32)ccc1Cl | 3.1 | 6.1 | -27.3 | 0.0 | 12.5 | 4171 | 0.1 | -2.7 | 1.6
O=C(Nc1cccc(O)c1)c1cccc(S(=O)(=O)Nc2cccc(O)c2)c1 | 1.7 | 3.6 | -20.5 | 5.9 | -3.3 | 3622 | -0.4 | -4.3 | -1.6
CC(C)OC(=O)C(C)Nc1ccc(F)c(Cl)c1 (centres undefined) | -0.1 | -3.9 | 39.6* | 8.3 | -7.4 | 3010 | -1.7 | -4.9 | -5.8
COc1ccc(/C(O)=C/c2nc3ccccc3n(-c3ccccc3)c2=O)cc1 | 32.6 | 2.5 | 37.2* | -210.0 | 5.2 | 7212 | 5.3 | 4.0 | 2.7
O=C(Nc1ccc(CN2CCOCC2)cc1)c1ccc(Br)cc1 | 12.2 | -1.7 | 8.9 | -3.1 | 1.1 | 4012 | . | . | .
O=C(O)C1Cc2ccccc2CN1C(=O)CSc1nnc2ccccn12 (centres undefined) | -0.5 | 0.7 | -0.4 | 3.6 | 3.1 | 4542 | . | . | .
Cc1cc(OCC(=O)Nc2ccccn2)c2c(C)cc(=O)oc2c1 | 7.1 | -0.7 | -7.7 | 31.4 | -0.6 | 6161 | . | . | .
CCc1ccc(C(=O)CN2C(=O)NC3(CCCCCC3)C2=O)cc1 | . | 11.6 | 42.8* | -2.5 | 10.6 | 5069 | 0.3 | -0.9 | -1.9
COc1cc(NC(=O)CC(C)C)ccc1NC(=O)c1ccco1 | . | -1.0 | -8.4 | -3.1 | 0.2 | 10922 | . | . | .
O=C(CCN1CCOCC1)c1ccc(Cl)cc1 | 37.0 | 4.6 | 41.6* | -4.2 | -2.5 | 3570 | -0.2 | -1.3 | 2.3
COc1cccc(Nc2nc(N)nc(C(F)(F)F)n2)c1 | 8.4 | ? | ? | -0.9 | ? | ? | . | . | .
CSc1nnc2c(n1)c(C)nn2-c1cccc(C)c1 | 4.3 | 68.8* | 9.9 | -4.8 | 52.9* | 6571 | 33.3* | 4.0 | 19.7
S=C(c1ccccc1)N1CCN(C(=S)c2ccccc2)CC1 | -4.8 | 0.0 | -3.7 | -1.6 | -1.1 | 2156 | . | . | .
SMILES | VHR inh abs | BoNT A protease | BoNT-F LC inh | MazF activator | Anthrax LF inh2 | Autofluor counter | BoNTA LC inh 1 | BoNTF LC inh 1 | Anthrax LF CP1
CCOc1ccccc1N1CCN(S(=O)(=O)c2cc(C)ccc2OC)CC1 | -0.4 | -0.7 | -1.4 | 25.6 | -9.1 | 4150 | . | . | .
O=C1OC(C(Cl)(Cl)Cl)Nc2ccccc21 (centres undefined) | . | -0.8 | -8.6 | . | -7.5 | 5965 | . | . | .
Cc1ccc(-n2cc3c(-c4cccc(Br)c4)nnc(C)c3n2)cc1 | -2.4 | ? | 63.0* | -8.9 | ? | 38801* | 5.4 | 27.9 | 0.0
Cc1ccc(C)c(-c2cc(C(=O)Nc3cccnc3)c3ccccc3n2)c1 | 32.2 | 1.1 | 3.5 | 1.0 | -0.1 | 4240 | . | . | .
CCn1c(SCC(=O)Nc2ccc(C)cc2)nc(O)cc1=O | -1.3 | 3.1 | 42.3* | -0.1 | 9.5 | 3877 | -0.3 | 5.8 | 6.3
COc1cc2c(cc1OC)C(C)N(S(=O)(=O)c1cccs1)CC2 (centres undefined) | 20.1 | 5.7 | -6.7 | -6.3 | 32.5* | 3519 | 1.2 | -1.9 | -1.0
COc1cc(C(=O)Nc2ccccn2)cc(OC)c1OC | 14.6 | -0.1 | 8.6 | 3.2 | -1.5 | 3979 | . | . | .
Cc1sc2ncn(CC(=O)N3CCC(C(N)=O)CC3)c(=O)c2c1S(=O)(=O)N1CC(C)CC(C)C1 (centres undefined) | 25.5 | 0.0 | -0.6 | 0.7 | 3.3 | 5828 | . | . | .
COc1cc2c(cc1OC)/C(=C/C(=O)c1ccc(C)cc1)NCC2 | 14.8 | 1.7 | 26.0 | 4.5 | 0.5 | 4515 | . | . | .
CCCn1c(SCC(=O)c2c[nH]c3ccccc23)nnc1-c1ccncc1 | 2.6 | 52.9* | -23.6 | 20.0 | 15.2 | 4586 | 16.8 | -8.8 | 16.6
CCN(C(=O)c1cccnc1)c1ccccc1 | 21.3 | -0.1 | -28.3 | 14.8 | 3.4 | 3661 | . | . | .
CCCc1cc(C(=O)Nc2ccn(Cc3ccc(C)cc3)n2)no1 | 23.3 | -0.7 | -4.5 | 0.4 | -2.1 | 4924 | . | . | .
CC(C)Oc1ccc(C(=O)CCN2CCOCC2)cc1 | . | 0.6 | -8.3 | 0.8 | -0.2 | 4370 | -1.0 | -6.2 | -0.1
COC(=O)C1CCCN1C(C(=O)NC1CCCCC1)c1ccc(Cl)cc1 (centres undefined) | -7.3 | -0.6 | -0.6 | 4.8 | 3.6 | 4430 | . | . | .
